Screens deposited in PubChem by National Center for Advancing Translational Sciences (NCATS).
The list is not random: actives were taken first. Their share in the collection is about 5.3%.
JMJD2A Tudor: inhibitors of human JMJD2A Tudor domain. hit rate 4.4% among 390,000. O75164. Potency, µM (doses to about 114 µM), for inactives: top-dose activity change, negative = inhibition, usual class: inhibitors. AlphaScreen JMJD2A-Tudor / H3K4me3 peptide binding. AID 504339; note: potency is the fitted concentration of half-maximal effect; % is set by controls: 0 for no effect and ±100 for the full control effect; nearly all actives have a fitted effect of over 50% in size
HP1b chromo inh: inhibitors of HP1-beta chromodomain binding to methylated histone tails; P83916; AlphaScreen HP1-beta / biotin-H3K9me3 peptide binding; Potency, µM (highest dose often 114 µM), for the others: top-dose activity change, negative = inhibition, usual class: inhibitors; hit rate 0.56% among 390,000; AID 540317; note: potency is the fitted concentration of half-maximal effect; nearly all actives have a fitted effect of over 70% in size
Target sequence (P83916 whole entry, looked up): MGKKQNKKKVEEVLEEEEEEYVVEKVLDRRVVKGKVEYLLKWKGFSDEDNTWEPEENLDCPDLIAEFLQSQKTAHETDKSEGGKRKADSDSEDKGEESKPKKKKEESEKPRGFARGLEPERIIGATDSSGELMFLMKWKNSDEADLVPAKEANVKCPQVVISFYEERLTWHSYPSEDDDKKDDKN
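Compound inhibition of the preformed complex between 50 nM HP1-beta and 50 nM biotinylated H3K9me3 peptide was read by AlphaScreen. Buffer was PBS pH 7.4 with 0.01% Tween-20. Incubations ran 30 min at room temperature, with 10 ug/mL donor/acceptor beads.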
TDP1 block: inhibitors of human tyrosyl-DNA phosphodiesterase TDP1. Q9NUW8. recombinant TDP1, AlphaScreen DNA substrate cleavage. AID 485290. hit rate 0.28% among 350,000. Potency, µM (highest dose often 130 µM), inactives show at the top dose activity change, negative = inhibition, most hits filed as inhibitors; note: potency is the fitted concentration of half-maximal effect; % is set by controls: 0 for no effect and ±100 for the full control effect; nearly all actives have a fitted effect of over 40% in size
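Signal: AlphaScreen proximity between streptavidin donor and anti-FITC acceptor beads on intact substrate. Reaction: Tdp1 1 nM, substrate 15 nM final, 5 min RT after 15 min compound preincubation.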
Six1-Eya2 blk: Six1/Eya2 interaction inhibition. activity change, % (no concentration beside the values). Q15475+O00167. AlphaScreen GST-Six1/His-Eya2 binding, biochemical; active compounds read low. hit rate 0.56% among 360,000. AID 651725; in the data active = activity change below about -65%; inconclusive = mostly about -30% to -63%; note: % is set by controls: 0 for no effect and ±100 for the full control effect
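Compounds are tested against tagged Six1 and Eya2 proteins bridged by glutathione donor and nickel acceptor beads; after a one-hour incubation at 37 °C without light, AlphaScreen emission is recorded.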
BAZ2B inh: blocks human BAZ2B | Potency, µM (series often up to 114 µM), without a hit: at the top dose activity change, negative = inhibition, most hits filed as inhibitors | AID 504333 | hit rate 4.4% among 360,000 | Q9UIF8 | AlphaScreen BAZ2B-H3K14Ac peptide displacement; note: potency is the fitted concentration of half-maximal effect; % is set by controls: 0 for no effect and ±100 for the full control effect; nearly all actives have a fitted effect of over 60% in size
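AlphaScreen displacement of biotin-H3(5-23)K14Ac peptide (50 nM final) from BAZ2B (50 nM final) in PBS pH 7.4, 0.01% Tween-20; complex preformed 30 min RT, then compounds (top 110 uM) 30 min RT, beads 20 min dark.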
CtBP-E1A inh: inhibitors of CtBP/E1A interaction; activity change, % (test concentration not listed); AID 651724; hit rate 0.49% among 340,000; AlphaScreen GST-E1A/His-CtBP binding, 1536-well; active compounds read low; in the data active = activity change below about -65%; inconclusive = mostly about -30% to -63%; note: % is set by controls: 0 for no effect and ±100 for the full control effect
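Steps: dispense buffer (Tris pH 8.0, NaCl 300 mM, TCEP 1 mM, BSA, Tween 20); add 5X protein mix (GST-E1A, His-CtBP, 125 nM each); pin 23 nL compound; 2 h at 37 °C, dark; add 5X beads (50 ug/mL); 1 h; read.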
Numbers without * were called inactive; [ ] = another dose, or the depositor's remark. Unless noted, calls come from the whole dose curve; as a rule, active = well fitted inhibition curve with a large enough effect; inconclusive = small, poorly fitted or top-dose-only effect; inactive = no such curve, though single readings can be large or run the other way.

`COc1ccccc1NC(=O)Cn1c(O)c(N=NC(=O)c2ccccc2O)c2ccccc21` gave JMJD2A Tudor -35%, HP1b chromo inh 17%, TDP1 block -14%, Six1-Eya2 blk -2, BAZ2B inh 56µM* and CtBP-E1A inh 2.
CC(C)c1ccc(C(=O)CC2(O)C(=O)N(CCc3ccccc3)c3ccc(Cl)cc32)cc1 (stereo unspecified) was read as JMJD2A Tudor -27%, HP1b chromo inh 0% and BAZ2B inh -3%.
Screening Cc1cccc(-n2c(O)c(C=Nc3ccccc3-c3n[nH]c(=S)[nH]c3=O)c3ccccc3c2=O)n1 returned JMJD2A Tudor inconclusive, HP1b chromo inh 9%, TDP1 block -3%, Six1-Eya2 blk -6 and BAZ2B inh -34%.
Screening Cc1ncoc1C(=O)N1CCc2c([nH]c3ccccc23)C1C1CCCCC1 (stereo unspecified) returned JMJD2A Tudor inconclusive, HP1b chromo inh -2%, TDP1 block 5%, Six1-Eya2 blk -10, BAZ2B inh 25µM* and CtBP-E1A inh -26.
`COC(=O)C1=C(c2ccccc2)c2ccccc2S(=O)(=O)N1CC(=O)Nc1cccc(C(C)=O)c1` gave JMJD2A Tudor inconclusive, HP1b chromo inh 14%, TDP1 block 5% and BAZ2B inh -13%.
`CC(=O)C1=C(O)C(=O)N(Cc2ccccc2)C1c1ccc(N(C)C)cc1` (stereo unspecified) gave JMJD2A Tudor inconclusive, HP1b chromo inh 7%, Six1-Eya2 blk 0 and BAZ2B inh -31%.
For O=C(c1ccc([N+](=O)[O-])cc1)N1CCOCC1 the results were JMJD2A Tudor -6%, HP1b chromo inh 2%, Six1-Eya2 blk 2 and CtBP-E1A inh 2.
O=C(Nc1nc(-c2ccccn2)cs1)C1CCCC1 was read as JMJD2A Tudor inconclusive, HP1b chromo inh -17%, TDP1 block 9%, Six1-Eya2 blk inconclusive, BAZ2B inh 50µM* and CtBP-E1A inh -8.
Screening CC(C)(C)C(=O)COC(=O)c1ccccc1O returned JMJD2A Tudor 24%, HP1b chromo inh 53%, TDP1 block 2%, Six1-Eya2 blk 0, BAZ2B inh 4% and CtBP-E1A inh 2.
Screening COC(=O)c1sccc1S(=O)(=O)Nc1ccc(N2CCCCC2)cc1 returned JMJD2A Tudor inconclusive, HP1b chromo inh inconclusive, TDP1 block 8%, Six1-Eya2 blk inconclusive, BAZ2B inh 35µM* and CtBP-E1A inh -26.
For Cc1ccc(-c2nnc(Nc3ccc(O)cc3)c3ccccc23)cc1S(=O)(=O)N1CCCCC1 the results were JMJD2A Tudor inconclusive, HP1b chromo inh -7%, TDP1 block 5%[12.3 µM] and BAZ2B inh -15%.
CCn1c(CCc2nc3ccccc3[nH]2)n[nH]c1=S was read as JMJD2A Tudor 4µM*, HP1b chromo inh 12%, TDP1 block -5%, Six1-Eya2 blk 8, BAZ2B inh -15% and CtBP-E1A inh 1.
`O=C(N/N=C/c1ccccn1)c1cccc(S(=O)(=O)Nc2ccccc2Cl)c1` gave JMJD2A Tudor -13%[57.1 µM], HP1b chromo inh 25%, TDP1 block 7%, Six1-Eya2 blk -86*, BAZ2B inh inconclusive and CtBP-E1A inh 4.
`COC(=O)C1(C(C)=O)CC2=CC[C@@H]3C(=O)N(c4ccccc4)C(=O)[C@@H]3[C@@H]2Cc2ccccc2[C@@H]1C[N+](=O)[O-]` (stereo partly specified) gave TDP1 block 3%.
`O=C(O)CCN1c2ccccc2Sc2ccccc21` gave JMJD2A Tudor -5%, HP1b chromo inh 37%, TDP1 block 3%, Six1-Eya2 blk -2 and BAZ2B inh inconclusive.
For COc1ccc(-n2c(=O)c3c4c(sc3n3c(SCCC(C)C)nnc23)COC(C(C)C)C4)cc1 (stereo unspecified) the results were JMJD2A Tudor -3%, HP1b chromo inh 32% and BAZ2B inh 1%.
`CC1(C)OC(=O)C(=Cc2ccc(-c3ccc(Cl)c(C(=O)O)c3)o2)C(=O)O1` gave JMJD2A Tudor inconclusive, HP1b chromo inh 19%, TDP1 block 50µM*, Six1-Eya2 blk -23, BAZ2B inh 79µM* and CtBP-E1A inh 7.
`CCc1nc2oc3cc(OC)ccc3c(=O)c2c(=O)n1Cc1ccco1` gave JMJD2A Tudor inconclusive, HP1b chromo inh 28%, Six1-Eya2 blk -18, BAZ2B inh 56µM* and CtBP-E1A inh -22.
For CCN(CC)c1ccc(/C=N\N2CCN(Cc3ccc(C)cc3)CC2)cc1 the results were JMJD2A Tudor 22µM*, HP1b chromo inh 20µM*, TDP1 block 11%, Six1-Eya2 blk -66*, BAZ2B inh 18µM* and CtBP-E1A inh inconclusive.
For CCc1ccc(NC(=O)C(=O)NCC(c2ccc3c(c2)OCO3)N2CCN(C)CC2)cc1 (stereo unspecified) the results were JMJD2A Tudor -24%, HP1b chromo inh 12%[57 µM], TDP1 block -1% and BAZ2B inh -20%.
`COc1cccc(NC(=O)Cn2c(CCC(=O)O)ccc2-c2ccccc2)c1` gave JMJD2A Tudor -10%, HP1b chromo inh 5%, TDP1 block 6%, Six1-Eya2 blk -9, BAZ2B inh -32% and CtBP-E1A inh -3.
`O=C(N/N=C/c1cc([N+](=O)[O-])ccc1O)Nc1ccccc1` gave JMJD2A Tudor inconclusive, HP1b chromo inh 10%, TDP1 block 8%, Six1-Eya2 blk -6, BAZ2B inh -19% and CtBP-E1A inh -3.
For CCN(CC)c1ccc(NC(=O)c2ccc3c(c2)c(C)c(C)n3C)cc1 the results were JMJD2A Tudor 18µM*, HP1b chromo inh 35µM*, TDP1 block 10%, Six1-Eya2 blk inconclusive, BAZ2B inh 11µM* and CtBP-E1A inh -1.
Screening O=C(Cn1sc2ccccc2c1=O)NC12CC3CC(CC(C3)C1)C2 returned JMJD2A Tudor 2.8µM*, HP1b chromo inh inconclusive, TDP1 block 12%, Six1-Eya2 blk 4, BAZ2B inh 11µM* and CtBP-E1A inh 10.
Screening COc1ccc(N2CCN(C(=O)c3cc(-c4ccc(C)c(F)c4)on3)CC2)cc1 returned JMJD2A Tudor -20%, HP1b chromo inh 21%, TDP1 block -3% and BAZ2B inh 8%.
Screening CCc1cccc(NC(=O)CNS(=O)(=O)c2ccc3nc(C)sc3c2)c1 returned JMJD2A Tudor -18%, HP1b chromo inh 26%, TDP1 block 3% and BAZ2B inh 4%.
`N#CC1=C(N)SC(N)=C(C#N)C1c1ccc(C(F)(F)F)cc1` gave TDP1 block 7% and BAZ2B inh -31%.
